The source made the active and inactive calls.

Assay [1] deals with Human papillomavirus type 1a protein E7 (residues 44-93). Kind of assay: small molecules binding HPV E7 44-93 – biochemical, small-molecule microarray, residues 44-93, 635 nm fluorescence, primary screen (AID 1108).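 Further: E7 fragment applied at 1 µg/mL in TBST for 1 h at 4 C; score combines spot fluorescence with its signal to noise ratio.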 Conditions: fluorescence 635 nm, higher = more signal.
The nature of assay [2]: hepatitis C replication reporter changes, two-sided – Huh7 cells, luciferase reporter, HCV replication inhibitor project, primary screen (AID 1109).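 Further: huh7 hepatoma cells harbouring a luciferase neomycin HCV replicon reporter; luciferase luminescence as measure of HCV replicon replication; test concentration not given here.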 Conditions: Huh7 HCV replicon luciferase reporter, 48 h; higher = more signal.
In assay [3] the target is Left-right determination factor 2 (Homo sapiens) (UniProt O00292). In words: small molecules binding LEFTY2 protein – biochemical, small-molecule microarray, 635 nm fluorescence scan, primary screen (AID 1110). Conditions: higher = more signal.
Assay [4] has as its target Calmodulin-1 (Homo sapiens) (UniProt P0DP23). In words: small molecules binding calmodulin-1 with EGTA – biochemical, small-molecule microarray, Cy5-labelled CALM1, profiling panel (AID 1111).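 Further: labelled calmodulin applied in Tris saline Tween buffer holding calcium plus EGTA and DTT.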 The conditions noted are these: Cy5-CALM1 binding fluorescence, higher = more signal.
Assay [5] shares this target. In words: small molecules binding Ca-loaded calmodulin-1 – biochemical, small-molecule microarray, Cy5-labelled CALM1, plus calcium, artefact control for SMM control-protein annotation, profiling panel (AID 1112).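 Further: score merges spot fluorescence with signal to noise from triplicate slides.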 Conditions: Cy5-CALM1 binding fluorescence, higher = more signal.
A short description of assay [6]: probe aWnt5a binding to arrayed compounds – biochemical, biotinylated probe, 635/667 nm fluorescence, primary screen (AID 1113).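 Further: score merges 667 nm fluorescence intensity with signal-to-noise per printed feature.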 Conditions: small-molecule microarray, higher = more signal.
The nature of assay [7]: probe aShh binding to arrayed compounds – biochemical, biotinylated probe, 635/667 nm fluorescence, primary screen (AID 1114).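 Further: probe is biotin-labelled aShh protein from a stem cell growth factor screen; measures binding of labelled protein to compounds printed on the slide; score merges feature fluorescence at 667 nm with signal-to-noise.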 Conditions: small-molecule microarray, higher = more signal.
Assay [8] can be described thus: probe aNog binding to arrayed compounds – biochemical, biotinylated probe, 635/667 nm fluorescence, primary screen (AID 1115).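 Further: probe is biotinylated aNog protein used at 0.15 µg/mL for 1 h at 4 C; z-score combines 667 nm fluorescence of each spot with its signal to noise.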 Conditions: small-molecule microarray, higher = more signal.
Assay [9] has as its target Torsin-1A-interacting protein 1 (Homo sapiens) (UniProt Q5JTV8). In words: compound microarray binding of lysate hLAP1 – cell lysate, small-molecule microarray, COS7 lysate, 635/667 nm fluorescence, primary screen (AID 1116). The conditions noted are these: 635 nm fluorescence, higher = more signal.
The target of assay [10] is Alpha-bungarotoxin (Bungarus multicinctus) (UniProt P60615). Kind of assay: compounds binding labelled alpha-BTX control protein – biochemical, small-molecule microarray, Alexa647 label, 635/667 nm fluorescence, artefact control for SMM control protein annotation, profiling panel (AID 1117). The conditions noted are these: alpha-BTX-A647 binding fluorescence, higher = more signal.

The target in a further assay is Albumin (Bos taurus) (UniProt P02769). Kind of assay: compounds binding labelled BSA control protein – biochemical, small-molecule microarray, Alexa647 label, 635/667 nm fluorescence, artefact control for SMM control protein annotation, profiling panel (AID 1118).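 Further: score merges 667 nm emission intensity and signal-to-noise per printed compound spot.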 The conditions noted are these: BSA-A647 binding, fluorescence 635 nm, higher = more signal.
A short description of assay [11]: probe aXIP binding to arrayed compounds – biochemical, NeuroSMM set, 635/667 nm fluorescence, primary screen (AID 1119).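 Further: probe is the protein aXip251-270 applied at 1 µg/mL to compound-printed slides; binding of probe to printed compounds measured as 667 nm fluorescence plus signal to noise.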 The conditions noted are these: small-molecule microarray, higher = more signal, called active from +8 up or from −8 down.
The nature of assay [12]: probe aNOTCH3 binding on compound microarray – biochemical, small-molecule microarray, 635/667 nm fluorescence, primary screen (AID 1120).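 Further: probe is a biotin-tagged antibody raised against NOTCH3 rather than NOTCH3 protein; score merges spot fluorescence near 667 nm with spot signal to noise.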 The conditions noted are these: higher = more signal.
Assay [13] in a line: probe aNOTCH2 binding on compound microarray – biochemical, small-molecule microarray, 635/667 nm fluorescence, primary screen (AID 1121).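 Further: score merges feature fluorescence read at 667 nm with its signal to noise.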 Conditions: higher = more signal.
Assay [14] concerns the target Carbonic anhydrase 2 (Homo sapiens) (UniProt P00918). Kind of assay: compounds binding carbonic anhydrase 2 – biochemical, small-molecule microarray, Alexa647-labelled CAII, profiling panel (AID 1122). Conditions: CAII-A647 binding fluorescence, higher = more signal.
Assay [15] in a line: COS7 lysate on small-molecule microarray, probe aHis, 635 nm (AID 1123).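 Further: z-score combines 667nm fluorescence intensity with signal-to-noise per printed compound spot.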 The conditions noted are these: COS7 cell lysate, fluorescence, higher = more signal.
Assay [16] is described as follows: probe aLAP1 signal on lysate-treated microarray – cell lysate, small-molecule microarray, COS7 lysate, primary screen (AID 1124).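 Further: lysate comes from COS7 cells expressing LAP1 and is applied at 0.3 µg/mL; score merges spot fluorescence near 667 nm with signal-to-noise over triplicate slides.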 The conditions noted are these: probe aLAP1, fluorescence, higher = more signal.
For the next assay, the system named is Sam68 (KHDRBS1). In words: compounds binding KHDRBS1 protein – biochemical, small-molecule microarray, 635 nm fluorescence, primary screen (AID 1125).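 Further: score merges 667 nm channel intensity with signal to noise over triplicate slides.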 Conditions: higher = more signal.
The subject of assay [17] is Chordin-like protein 2 (CHRDL2). In words: compounds binding chordin-like 2 – biochemical, small-molecule microarray, 635 nm fluorescence, primary screen (AID 1126).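 Further: printed compound slides probed with Chrdl2 protein at 4 µg/mL for 1 h at 4 C; score merges 667 nm emission intensity with signal to noise over three replicate slides.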 The conditions noted are these: fluorescence 635 nm, higher = more signal.
The target of assay [18] is Concanavalin-A (Canavalia ensiformis) (UniProt P02866). Kind of assay: compounds binding concanavalin A lectin – biochemical, small-molecule microarray, Alexa647 label, 635 nm, artefact control for SMM control protein annotation, primary screen (AID 1127).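 Further: z combines 667 nm emission intensity with signal-to-noise across three replicate slides.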 The conditions noted are these: ConA-A647 binding fluorescence, higher = more signal.
Concanavalin-A (Canavalia ensiformis), sequence (P02866 whole entry, looked up): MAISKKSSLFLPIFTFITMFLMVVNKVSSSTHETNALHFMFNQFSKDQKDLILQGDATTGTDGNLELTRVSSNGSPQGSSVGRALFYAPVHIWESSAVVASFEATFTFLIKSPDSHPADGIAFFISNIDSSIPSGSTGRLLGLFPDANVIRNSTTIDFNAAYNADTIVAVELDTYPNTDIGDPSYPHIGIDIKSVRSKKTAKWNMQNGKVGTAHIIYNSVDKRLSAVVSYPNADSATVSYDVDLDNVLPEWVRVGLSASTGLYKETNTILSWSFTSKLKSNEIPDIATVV

Left-right determination factor 2 (Homo sapiens), sequence (O00292 whole entry, looked up): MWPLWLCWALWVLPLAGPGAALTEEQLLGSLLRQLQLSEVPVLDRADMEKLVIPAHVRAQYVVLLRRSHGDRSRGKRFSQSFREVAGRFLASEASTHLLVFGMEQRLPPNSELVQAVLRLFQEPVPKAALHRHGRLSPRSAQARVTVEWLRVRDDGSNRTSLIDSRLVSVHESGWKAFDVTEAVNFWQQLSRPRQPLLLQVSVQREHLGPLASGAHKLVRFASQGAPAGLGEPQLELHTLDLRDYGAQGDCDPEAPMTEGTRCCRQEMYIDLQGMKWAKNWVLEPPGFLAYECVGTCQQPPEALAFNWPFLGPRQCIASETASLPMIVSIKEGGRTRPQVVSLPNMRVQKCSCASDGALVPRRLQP
Torsin-1A-interacting protein 1 (Homo sapiens), sequence (Q5JTV8 whole entry, looked up): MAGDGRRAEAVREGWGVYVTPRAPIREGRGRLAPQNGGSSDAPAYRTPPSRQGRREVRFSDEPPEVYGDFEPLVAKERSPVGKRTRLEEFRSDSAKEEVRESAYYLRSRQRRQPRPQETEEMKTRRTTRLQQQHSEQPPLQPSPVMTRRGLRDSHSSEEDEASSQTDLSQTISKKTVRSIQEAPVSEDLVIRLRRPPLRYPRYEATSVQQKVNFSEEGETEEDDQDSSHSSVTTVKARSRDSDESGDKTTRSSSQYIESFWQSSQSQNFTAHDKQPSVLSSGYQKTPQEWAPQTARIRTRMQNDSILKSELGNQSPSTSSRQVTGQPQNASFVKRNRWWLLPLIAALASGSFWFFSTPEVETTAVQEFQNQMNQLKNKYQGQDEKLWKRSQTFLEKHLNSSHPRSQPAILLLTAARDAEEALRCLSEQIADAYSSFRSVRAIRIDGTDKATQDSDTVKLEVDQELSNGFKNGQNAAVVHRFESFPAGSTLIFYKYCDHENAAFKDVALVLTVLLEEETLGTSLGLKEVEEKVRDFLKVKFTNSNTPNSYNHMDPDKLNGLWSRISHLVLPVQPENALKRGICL
Albumin (Bos taurus), sequence (P02769 whole entry, looked up): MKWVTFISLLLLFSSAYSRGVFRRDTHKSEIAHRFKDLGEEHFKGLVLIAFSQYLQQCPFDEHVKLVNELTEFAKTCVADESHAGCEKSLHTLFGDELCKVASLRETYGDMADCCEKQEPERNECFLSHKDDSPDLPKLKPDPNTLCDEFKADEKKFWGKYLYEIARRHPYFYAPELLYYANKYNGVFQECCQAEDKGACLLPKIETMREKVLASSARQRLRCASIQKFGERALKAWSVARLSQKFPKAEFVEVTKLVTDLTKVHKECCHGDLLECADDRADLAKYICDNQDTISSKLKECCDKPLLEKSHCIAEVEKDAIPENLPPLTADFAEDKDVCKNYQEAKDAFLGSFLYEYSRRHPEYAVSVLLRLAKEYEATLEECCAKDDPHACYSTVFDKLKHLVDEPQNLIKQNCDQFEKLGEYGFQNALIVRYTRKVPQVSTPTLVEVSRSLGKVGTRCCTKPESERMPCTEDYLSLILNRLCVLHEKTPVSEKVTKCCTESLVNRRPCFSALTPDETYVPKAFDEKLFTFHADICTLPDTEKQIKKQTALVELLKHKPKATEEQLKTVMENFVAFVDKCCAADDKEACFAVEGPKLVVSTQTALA
Alpha-bungarotoxin (Bungarus multicinctus), sequence (P60615 whole entry, looked up): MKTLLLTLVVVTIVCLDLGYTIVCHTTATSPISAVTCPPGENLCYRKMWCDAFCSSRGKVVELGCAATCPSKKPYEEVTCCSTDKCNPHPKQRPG

Take `CC(C)N1C(=O)C[C@@](C(=O)NCc2ccccc2)(c2ccc([N+](=O)[O-])cc2)[C@H]1c1ccc(CO)cc1`: the composite z-score is 1.37 in assay [1]; -0.57 in assay [3]; -0.47 in [4]; -0.602 in [5]; -0.0894 in assay [6]; -0.13 in [7]. For the same compound, the composite z-score is -0.498 in assay [8]; 1.99 in assay [9]; -0.148 in [10]; 0.467 with Albumin (Bos taurus); -0.186 in assay [12]; -0.0617 in assay [13]. Also, the composite z-score is 0.702 in [14]; 2.37 in assay [15]; 0.506 in assay [16]; 1.31 in the assay on Sam68 (KHDRBS1); -0.791 in assay [17]; -0.0974 in assay [18]. In assay [2], this compound showed a z-score of -0.0323. In addition, in assay [11], the composite Z-score was 0.0119 (inactive).

For `COCCOC(=O)N1C(=O)[C@@]2(c3cc(C#CCCO)ccc31)[C@H](c1ccc(O)cc1)N1[C@H](c3ccccc3)[C@H](c3ccccc3)OC(=O)[C@H]1[C@@H]2C(N)=O`, the composite z-score in assay [1] is -0.0809; in assay [3] it was -0.597; in assay [4] it was -0.523; in [5] it was 0.456; in assay [6], -0.0118; in assay [7], 0.0611. For the same compound, the composite z-score in assay [8] is 0.0157; in assay [9], 0.393; in assay [10], 0.755; with Albumin (Bos taurus), 0.136; in assay [12], -0.0967; in [13], -0.0956. Besides, the composite z-score in [14] is 0.738; in [15] it was 0.831; in assay [16] it was 1.73; in the assay with Sam68 (KHDRBS1), 0.761; in assay [17], -0.552; in assay [18], 0.59. This compound had a z-score in assay [2] of -0.016. In addition, in assay [11], the composite Z-score was 0.257 (inactive).

`O=C(CCN1CCOCC1)c1cccc(O)c1`: the composite z-score in assay [1] is 0.591; in [3] it was 1.47; in [4], -0.396; in assay [5], -1.21; in assay [6] it was -0.0372; in [7] it was -0.123. The composite z-score is -0.158 in assay [8]; 0.0422 in assay [9]; 1.4 in assay [10]; 0.379 with Albumin (Bos taurus); 0.324 in [12]; 0.0292 in assay [13]. The composite z-score came to 0.634 in assay [14]; 0.973 in assay [15]; 0.629 in assay [16]; 0.922 in the assay on Sam68 (KHDRBS1); 1.48 in assay [17]; 0.767 in assay [18]. Moreover, the z-score in assay [2] is -3.35. Further, the composite Z-score in assay [11] is 0.989 (inactive).

As for `COC(=O)[C@@]1(Cc2ccc(OC)cc2)[C@H]2c3cc(C(=O)N4CCCC4)n(CCc4c[nH]c5cc(F)ccc45)c3C[C@H]2CN1C(=O)c1ccccc1`, the composite z-score is 0.991 in assay [1]; 0.259 in assay [3]; 2.73 in [4]; 1.07 in [5]; 0.168 in [6]; 0.265 in assay [7]. In addition, the composite z-score in assay [8] was determined as 2.06; in [9] it was 2.94; in [10] it was 1.42; in the assay with Albumin (Bos taurus), 0.957; in assay [12] it was 0.127; in assay [13] it was 0.0064. Also, the composite z-score in assay [14] is 0.714; in [15], 3.24; in assay [16], 0.959; in the assay on Sam68 (KHDRBS1), 1.29; in assay [17] it was -0.703; in assay [18] it was 0.871. The same compound gave a z-score in [2] of -1.89. Moreover, the composite Z-score in assay [11] is -0.0378 (inactive).

Regarding `COCCOC(=O)N1C(=O)[C@@]2(c3cc(C#CC4=CCCCC4)ccc31)[C@H](C(=O)NC[C@H](O)c1ccccc1)[C@H]1C(=O)O[C@H](c3ccccc3)[C@H](c3ccccc3)N1[C@@H]2c1ccc(O)cc1`, the composite z-score is 1.38 in assay [1]; 0.693 in [3]; 1.1 in assay [4]; 0.274 in assay [5]; -0.163 in assay [6]; -0.0055 in assay [7]. Moreover, the composite z-score is 0.996 in [8]; 0.949 in [9]; 1.13 in [10]; 0.112 with Albumin (Bos taurus); 0.184 in assay [12]; 0.103 in assay [13]. Further, the composite z-score in assay [14] stood at 0.521; in [15], 0.824; in assay [16] it was 0.992; in the assay on Sam68 (KHDRBS1) it was 1.29; in assay [17], 1.12; in assay [18], 1. In addition, in [2], the z-score was -1.84. Also, the composite Z-score in [11] is 0.0886 (inactive).

Values taken from PubChem BioAssay.
